High-throughput results (PubChem BioAssay)
The list is not random: actives were taken first. Their share in the collection is about 11%.
AMA1 RON2 block: disrupts binding of P. falciparum AMA1 to RON2; Potency, µM (highest dose often 58.2 µM), usual class: inhibitors; AID 720542; actives 0.2% (n = 360,000); AlphaScreen AMA1-biotinylated RON2 peptide binding; also: nearly all actives have a fitted effect of over 45% in size
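AMA1 (3D7) with his tag at 25 nM final met compounds first, then biotinylated RON2 peptide at 25 nM; detection used donor plus acceptor beads, 10 µg/mL apiece, read by AlphaScreen after 30 min at room temperature.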
Pf growth 96h: inhibits malaria parasite growth, 96 h. P. falciparum luciferase reporter growth, 96 h. Potency, µM (top dose mostly 28.7 µM), usual class: inhibitors. AID 504834. actives 6.9% (n = 320,000)
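P. falciparum expressing integrated firefly luciferase grown in erythrocytes (2% hematocrit, 0.05% parasitemia final) with compounds for 96 hours at 37 C, 5% CO2. Growth inhibition read as loss of luminescence after adding luciferase detection reagent.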
HCV inhibitor: blocks hepatitis C virus. Huh7.5.1 HCVcc-Cre infection, luciferase reporter, 44 h. actives 3.4% (n = 340,000). Potency, µM (top dose mostly 41.8 µM), usual class: inhibitors
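Infectious HCV cell culture screen: compound-treated cells (1,000/well, pre-plated 4 h) are infected with HCVcc-Cre at roughly 0.5 moi and grown 44 h. Infection is quantified by luciferase signal after 15 min substrate incubation at room temperature.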
Pf growth 48h: inhibits P. falciparum growth in the first generation, 48 h. AID 504832. Potency, µM (doses to about 28.7 µM), hits mostly inhibitors. actives 5.9% (n = 310,000). P. falciparum luciferase growth in erythrocytes, 48 h
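A one-generation exposure of luciferase-tagged malaria parasites in RPMI 1640/Albumax erythrocyte culture, 37 C and 5% CO2. Inhibition is inferred from decreased luminescence after adding detection reagent.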
Each line names hits and unclear results; the compound was inactive in the other large screens; ! = not active in a repeat. Calls follow the shape of the dose curve; as a rule, active = well fitted curve in the direction sought with a large enough effect; inconclusive = small, poorly fitted or top-dose-only effect, or another doubt; inactive = no such curve, though single readings can be large; an effect the other way counts as inactive or inconclusive.

CC(C)NC(=O)c1cc(C2CCCCN2C(=O)c2ccc(C#N)cc2)on1 (stereo unspecified)	none (no result: Pf growth 96h, HCV inhibitor, Pf growth 48h)
Cc1ccc(-n2nnnc2SC(C)C(=O)Nc2ccccc2-c2ccccc2)cc1 (stereo unspecified)	Pf growth 96h 9.28µM, Pf growth 48h inconclusive
Oc1ccccc1/C=N/N1CCN(c2ccccn2)CC1	AMA1 RON2 block inconclusive
C/C(=N\NC(=S)Nc1c(C)cccc1C)c1cc2ccccc2o1	Pf growth 96h 12µM, HCV inhibitor inconclusive, Pf growth 48h inconclusive
CCC(C)c1ccc(C(C)NC(=S)NC2CCCCC2)cc1 (stereo unspecified)	Pf growth 96h 9.3µM, HCV inhibitor inconclusive, Pf growth 48h 7.4µM
CCCCCCCCOC(=O)c1nc(Cl)c(Cl)c(N)c1Cl	Pf growth 96h inconclusive, Pf growth 48h inconclusive
O=C(CCN1C(=O)C2CC=CCC2C1=O)Nc1ccccc1Cl (stereo unspecified)	none
CC(C)(C)c1ccc(NC(=O)COc2ccc(-n3ccnc3)cc2)cc1	HCV inhibitor 5µM, Pf growth 48h inconclusive (no result: Pf growth 96h)
COc1cc(NC(=O)C2CC(c3cccc(OC)c3OC)=NO2)cc(OC)c1OC (stereo unspecified)	HCV inhibitor 1.1µM
O=C(CSc1nc2ccccc2[nH]1)Nc1ccccc1N1CCOCC1	none (no result: Pf growth 96h)
Cc1cc2c(c(=O)n1Cc1cccnc1)C(c1ccccc1)C(C#N)=C(N)O2 (stereo unspecified)	Pf growth 48h inconclusive
O=C(NCCCc1ccccc1)c1ccc(F)cc1	Pf growth 96h 16.5µM
O=C(COC(=O)C1CC(=O)N(Cc2ccccc2)C1)c1ccc(F)cc1 (stereo unspecified)	none
CN1C[C@@H]2[C@@H]3C(=O)N(C)C(=O)[C@@H]3[C@](Cc3ccccc3)(C1=O)N2C(=O)c1ccc(F)cc1	none (no result: Pf growth 96h, Pf growth 48h)
COc1ccc(N2CCN(S(=O)(=O)c3cc(-c4cc(C)no4)ccc3C(C)C)CC2)cc1	Pf growth 96h inconclusive, HCV inhibitor inconclusive, Pf growth 48h inconclusive
COC(=O)CN1C(=S)N(Cc2ccccc2)C(=O)C1CC(=O)Nc1ccc(OC)cc1 (stereo unspecified)	Pf growth 48h 4.1µM
CC(C)CCc1noc(CN2CCC(CCN3CCCC3=O)CC2)n1	Pf growth 96h 13µM, HCV inhibitor inconclusive
CCN(CC)S(=O)(=O)c1cccc(C(=O)NC(C(=O)Nc2nnc(C3CC3)s2)C(C)C)c1 (stereo unspecified)	Pf growth 96h 8.3µM, Pf growth 48h inconclusive
O=C(NCc1nc2ccccc2[nH]1)C1=C[C@@H](c2ccc3c(c2)OCO3)C[C@@H](OCc2ccc(CO)cc2)O1	Pf growth 96h inconclusive, Pf growth 48h 9.3µM (no result: AMA1 RON2 block, HCV inhibitor)
O=C(Cn1ncc(Cl)c(Cl)c1=O)c1ccc2c(c1)OCCO2	HCV inhibitor 2µM (no result: Pf growth 96h, Pf growth 48h)
CCCn1nc(NC(=O)c2ccco2)c2cc3cc(C)ccc3nc21	HCV inhibitor 12.6µM, Pf growth 48h inconclusive
CCOc1ccc(N2CC(C(=O)Nc3nnc(Cc4ccccc4)s3)CC2=O)cc1 (stereo unspecified)	none
CC(C)CNC(=O)c1cccc(NC(=O)C(C)Oc2ccccc2)c1 (stereo unspecified)	Pf growth 96h inconclusive
CC(C)OCCCn1c(=O)c2ccccc2n2c(CCC(=O)O)nnc12	Pf growth 96h 1.7µM (no result: Pf growth 48h)
CCn1c2ccccc2c2cc(NC(=O)CSc3nnc(-c4ccc(OC)c(OC)c4)n3N)ccc21	Pf growth 96h inconclusive, Pf growth 48h inconclusive
CN1CCN(c2nc3ccccn3c(=O)c2/C=C(\C#N)S(=O)(=O)c2ccc(Cl)cc2)CC1	none
CCC1(c2ccc(F)cc2)NC(=O)N(CC(=O)Nc2cc(C)on2)C1=O (stereo unspecified)	Pf growth 96h inconclusive
Cc1ccccc1NC(=O)CN1C(=O)NC2(CCCCCCC2)C1=O	none
CCN1CCN(c2ccc(NC(=O)c3ccc4c(c3)[nH]c(=O)n4Cc3ccc(OC)cc3)cc2)CC1	AMA1 RON2 block inconclusive, Pf growth 96h 10µM, HCV inhibitor inconclusive, Pf growth 48h inconclusive
Cc1cccc(Nc2nc(-c3ccccn3)cs2)n1	HCV inhibitor 7.08µM, Pf growth 48h inconclusive
COc1cc(C2C3=C(CC(C)(C)CC3=O)NC3=C2C(=O)c2ccccc23)ccc1O (stereo unspecified)	HCV inhibitor inconclusive, Pf growth 48h inconclusive
Cc1ccc(NC(=O)Cn2c(=O)c3cccn3c3ccccc32)c(Cl)c1	none
CC[n+]1c(/C=C(\C)OC)sc2ccccc21	none
COc1cc(NC(=O)COc2ccccc2[N+](=O)[O-])ccc1NC(=O)c1cccs1	Pf growth 96h 11.7µM, HCV inhibitor inconclusive
O=S(=O)(c1ccc(Cl)cc1)N1CCN(C(=S)NCC2CCCO2)CC1 (stereo unspecified)	Pf growth 48h 0.93µM (no result: HCV inhibitor)
